# Test results taken from paper PMC11006913.
# What was measured:
# Assay in all cases: PBM; 200 nM protein, PBS
# Settings in all cases: dsDNA, one strand shown
# [1] = target: HESX1 (Homo sapiens, UniProt Q9UBX0 95-180, R165K)
# [2] = target: HESX1 (Homo sapiens, UniProt Q9UBX0 95-180)
# [3] = target: PROP1 (Homo sapiens, UniProt O75360 56-141)
# [4] = target: HESX1 (Homo sapiens, UniProt Q9UBX0 95-180, R109Q)
# [5] = target: PROP1 (Homo sapiens, UniProt O75360 56-141, R99H)
# [6] = target: ALX3 (Homo sapiens, UniProt O95076 139-225, L168Q)
# Sequence of ALX3 (Homo sapiens, UniProt O95076 139-225, L168Q) (O95076 139-225 L168Q): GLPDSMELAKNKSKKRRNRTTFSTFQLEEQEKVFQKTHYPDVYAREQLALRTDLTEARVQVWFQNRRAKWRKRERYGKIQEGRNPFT
# [7] = target: HESX1 (Homo sapiens, UniProt Q9UBX0 95-180, P111T)
# Sequence of HESX1 (Homo sapiens, UniProt Q9UBX0 95-180, P111T) (Q9UBX0 95-180 P111T): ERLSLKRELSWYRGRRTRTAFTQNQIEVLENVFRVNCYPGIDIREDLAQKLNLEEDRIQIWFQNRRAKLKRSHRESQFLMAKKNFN
# [8] = target: ALX3 (Homo sapiens, UniProt O95076 139-225, L168V)
# Sequence of ALX3 (Homo sapiens, UniProt O95076 139-225, L168V) (O95076 139-225 L168V): as the sequence (O95076 139-225 L168Q) above, with Q30V counted along it
# [9] = target: PROP1 (Homo sapiens, UniProt O75360 56-141, F88S)
# Sequence of PROP1 (Homo sapiens, UniProt O75360 56-141, F88S) (O75360 56-141 F88S): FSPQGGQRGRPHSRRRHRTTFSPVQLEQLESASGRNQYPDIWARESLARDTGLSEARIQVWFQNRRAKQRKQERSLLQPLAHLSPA
# [10] = target: HESX1 (Homo sapiens, UniProt Q9UBX0 95-180, F115L)
# Sequence of HESX1 (Homo sapiens, UniProt Q9UBX0 95-180, F115L) (Q9UBX0 95-180 F115L): as the sequence (Q9UBX0 95-180 P111T) above, with T17P, F21L counted along it
# [11] = target: PRRX1 (Homo sapiens, UniProt P54821 80-166, F113S)
# Sequence of PRRX1 (Homo sapiens, UniProt P54821 80-166, F113S) (P54821 80-166 F113S): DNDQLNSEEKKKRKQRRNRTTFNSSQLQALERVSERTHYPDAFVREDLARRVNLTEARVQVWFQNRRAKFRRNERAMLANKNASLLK
# [12] = target: PRRX1 (Homo sapiens, UniProt P54821 80-166)
# Sequence of PRRX1 (Homo sapiens, UniProt P54821 80-166) (P54821 80-166): as the sequence (P54821 80-166 F113S) above, with S34F counted along it
# [13] = target: ALX1 (Homo sapiens, UniProt Q15699 118-204, L144V)
# Sequence of ALX1 (Homo sapiens, UniProt Q15699 118-204, L144V) (Q15699 118-204 L144V): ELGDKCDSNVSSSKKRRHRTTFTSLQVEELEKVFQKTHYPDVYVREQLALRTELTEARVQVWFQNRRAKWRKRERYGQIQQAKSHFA
# [14] = target: ALX1 (Homo sapiens, UniProt Q15699 118-204, L144R)
# Sequence of ALX1 (Homo sapiens, UniProt Q15699 118-204, L144R) (Q15699 118-204 L144R): as the sequence (Q15699 118-204 L144V) above, with V27R counted along it
# [15] = target: ALX1 (Homo sapiens, UniProt Q15699 118-204)
# Sequence of ALX1 (Homo sapiens, UniProt Q15699 118-204) (Q15699 118-204): as the sequence (Q15699 118-204 L144V) above, with V27L counted along it
# [16] = target: MSX2 (Homo sapiens, UniProt P35548 130-214, R199I)
# Sequence of MSX2 (Homo sapiens, UniProt P35548 130-214, R199I) (P35548 130-214 R199I): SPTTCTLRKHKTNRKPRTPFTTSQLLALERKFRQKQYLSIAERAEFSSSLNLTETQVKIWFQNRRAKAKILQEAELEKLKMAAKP
# [17] = target: MSX2 (Homo sapiens, UniProt P35548 130-214)
# Sequence of MSX2 (Homo sapiens, UniProt P35548 130-214) (P35548 130-214): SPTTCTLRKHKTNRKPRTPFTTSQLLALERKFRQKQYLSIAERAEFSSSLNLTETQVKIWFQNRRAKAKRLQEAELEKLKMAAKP
# [18] = target: MSX2 (Homo sapiens, UniProt P35548 130-214, F161Y)
# Sequence of MSX2 (Homo sapiens, UniProt P35548 130-214, F161Y) (P35548 130-214 F161Y): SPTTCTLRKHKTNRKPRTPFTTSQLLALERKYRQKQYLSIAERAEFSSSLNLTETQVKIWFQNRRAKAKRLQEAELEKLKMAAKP
# Sequence of HESX1 (Homo sapiens, UniProt Q9UBX0 95-180, R109Q) (Q9UBX0 95-180 R109Q): as the sequence (Q9UBX0 95-180 P111T) above, with R15Q, T17P counted along it
# Sequence of HESX1 (Homo sapiens, UniProt Q9UBX0 95-180) (Q9UBX0 95-180): as the sequence (Q9UBX0 95-180 P111T) above, with T17P counted along it
# Sequence of PROP1 (Homo sapiens, UniProt O75360 56-141) (O75360 56-141): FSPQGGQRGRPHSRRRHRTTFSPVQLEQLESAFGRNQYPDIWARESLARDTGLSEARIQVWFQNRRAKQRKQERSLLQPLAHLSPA
# Sequence of PROP1 (Homo sapiens, UniProt O75360 56-141, R99H) (O75360 56-141 R99H): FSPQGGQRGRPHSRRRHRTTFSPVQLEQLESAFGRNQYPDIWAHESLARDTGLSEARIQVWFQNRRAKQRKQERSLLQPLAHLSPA
# Sequence of HESX1 (Homo sapiens, UniProt Q9UBX0 95-180, R165K) (Q9UBX0 95-180 R165K): as the sequence (Q9UBX0 95-180 P111T) above, with T17P, R71K counted along it
sequence,measurement,setting,value
CCGAGACC,binding signal,[1],"6.38 upbm affinity estimate (log intensity, higher = more binding, comparable within an allelic series)"
same,binding signal,[2],"6.35 upbm affinity estimate (log intensity, higher = more binding, comparable within an allelic series)"
same,binding signal,[3],"6.57 upbm affinity estimate (log intensity, higher = more binding, comparable within an allelic series)"
same,binding signal,[4],"6.45 upbm affinity estimate (log intensity, higher = more binding, comparable within an allelic series)"
same,binding signal,[5],"6.84 upbm affinity estimate (log intensity, higher = more binding, comparable within an allelic series)"
same,binding signal,[6],"7.73 upbm affinity estimate (log intensity, higher = more binding, comparable within an allelic series)"
same,binding signal,[7],"6.33 upbm affinity estimate (log intensity, higher = more binding, comparable within an allelic series)"
same,binding signal,[8],"7.74 upbm affinity estimate (log intensity, higher = more binding, comparable within an allelic series)"
same,binding signal,[9],"6.43 upbm affinity estimate (log intensity, higher = more binding, comparable within an allelic series)"
same,binding signal,[10],"6.5 upbm affinity estimate (log intensity, higher = more binding, comparable within an allelic series)"
GCCGTCGC,binding signal,[1],"6.39 upbm affinity estimate (log intensity, higher = more binding, comparable within an allelic series)"
same,binding signal,[11],"9.29 upbm affinity estimate (log intensity, higher = more binding, comparable within an allelic series)"
same,binding signal,[2],"6.51 upbm affinity estimate (log intensity, higher = more binding, comparable within an allelic series)"
same,binding signal,[4],"6.58 upbm affinity estimate (log intensity, higher = more binding, comparable within an allelic series)"
same,binding signal,[7],"6.45 upbm affinity estimate (log intensity, higher = more binding, comparable within an allelic series)"
same,binding signal,[10],"6.53 upbm affinity estimate (log intensity, higher = more binding, comparable within an allelic series)"
same,binding signal,[12],"9.58 upbm affinity estimate (log intensity, higher = more binding, comparable within an allelic series)"
ACGCTGCG,binding signal,[1],"6.32 upbm affinity estimate (log intensity, higher = more binding, comparable within an allelic series)"
same,binding signal,[2],"6.32 upbm affinity estimate (log intensity, higher = more binding, comparable within an allelic series)"
same,binding signal,[13],"6.28 upbm affinity estimate (log intensity, higher = more binding, comparable within an allelic series)"
same,binding signal,[14],"6.23 upbm affinity estimate (log intensity, higher = more binding, comparable within an allelic series)"
same,binding signal,[4],"6.51 upbm affinity estimate (log intensity, higher = more binding, comparable within an allelic series)"
same,binding signal,[7],"6.42 upbm affinity estimate (log intensity, higher = more binding, comparable within an allelic series)"
same,binding signal,[10],"6.51 upbm affinity estimate (log intensity, higher = more binding, comparable within an allelic series)"
same,binding signal,[15],"6.21 upbm affinity estimate (log intensity, higher = more binding, comparable within an allelic series)"
CCAGGACC,binding signal,[1],"6.54 upbm affinity estimate (log intensity, higher = more binding, comparable within an allelic series)"
same,binding signal,[2],"6.39 upbm affinity estimate (log intensity, higher = more binding, comparable within an allelic series)"
same,binding signal,[4],"6.57 upbm affinity estimate (log intensity, higher = more binding, comparable within an allelic series)"
same,binding signal,[7],"6.52 upbm affinity estimate (log intensity, higher = more binding, comparable within an allelic series)"
same,binding signal,[10],"6.51 upbm affinity estimate (log intensity, higher = more binding, comparable within an allelic series)"
CGCAATTA,binding signal,[1],"11.6 upbm affinity estimate (log intensity, higher = more binding, comparable within an allelic series)"
same,binding signal,[2],"11.8 upbm affinity estimate (log intensity, higher = more binding, comparable within an allelic series)"
same,binding signal,[16],"12.6 upbm affinity estimate (log intensity, higher = more binding, comparable within an allelic series)"
same,binding signal,[17],"13.7 upbm affinity estimate (log intensity, higher = more binding, comparable within an allelic series)"
same,binding signal,[4],"8.21 upbm affinity estimate (log intensity, higher = more binding, comparable within an allelic series)"
same,binding signal,[7],"10.1 upbm affinity estimate (log intensity, higher = more binding, comparable within an allelic series)"
same,binding signal,[18],"13.4 upbm affinity estimate (log intensity, higher = more binding, comparable within an allelic series)"
same,binding signal,[10],"7.22 upbm affinity estimate (log intensity, higher = more binding, comparable within an allelic series)"
CCAGCGCA,binding signal,[1],"6.46 upbm affinity estimate (log intensity, higher = more binding, comparable within an allelic series)"
same,binding signal,[2],"6.4 upbm affinity estimate (log intensity, higher = more binding, comparable within an allelic series)"
same,binding signal,[16],"9.46 upbm affinity estimate (log intensity, higher = more binding, comparable within an allelic series)"
same,binding signal,[17],"9.44 upbm affinity estimate (log intensity, higher = more binding, comparable within an allelic series)"
same,binding signal,[4],"6.49 upbm affinity estimate (log intensity, higher = more binding, comparable within an allelic series)"
same,binding signal,[7],"6.38 upbm affinity estimate (log intensity, higher = more binding, comparable within an allelic series)"
same,binding signal,[18],"9.44 upbm affinity estimate (log intensity, higher = more binding, comparable within an allelic series)"
same,binding signal,[10],"6.38 upbm affinity estimate (log intensity, higher = more binding, comparable within an allelic series)"
GCAATTAC,binding signal,[1],"11.4 upbm affinity estimate (log intensity, higher = more binding, comparable within an allelic series)"
same,binding signal,[2],"11.5 upbm affinity estimate (log intensity, higher = more binding, comparable within an allelic series)"
same,binding signal,[16],"12.5 upbm affinity estimate (log intensity, higher = more binding, comparable within an allelic series)"
same,binding signal,[17],"13.7 upbm affinity estimate (log intensity, higher = more binding, comparable within an allelic series)"
same,binding signal,[4],"8.2 upbm affinity estimate (log intensity, higher = more binding, comparable within an allelic series)"
same,binding signal,[7],"9.93 upbm affinity estimate (log intensity, higher = more binding, comparable within an allelic series)"
same,binding signal,[18],"13.4 upbm affinity estimate (log intensity, higher = more binding, comparable within an allelic series)"
same,binding signal,[10],"7.19 upbm affinity estimate (log intensity, higher = more binding, comparable within an allelic series)"
CGACGCGA,binding signal,[1],"6.36 upbm affinity estimate (log intensity, higher = more binding, comparable within an allelic series)"
same,binding signal,[2],"6.45 upbm affinity estimate (log intensity, higher = more binding, comparable within an allelic series)"
same,binding signal,[4],"6.44 upbm affinity estimate (log intensity, higher = more binding, comparable within an allelic series)"
same,binding signal,[7],"6.38 upbm affinity estimate (log intensity, higher = more binding, comparable within an allelic series)"
same,binding signal,[10],"6.54 upbm affinity estimate (log intensity, higher = more binding, comparable within an allelic series)"
GCCGGTCC,binding signal,[1],"6.49 upbm affinity estimate (log intensity, higher = more binding, comparable within an allelic series)"
same,binding signal,[2],"6.35 upbm affinity estimate (log intensity, higher = more binding, comparable within an allelic series)"
same,binding signal,[4],"6.44 upbm affinity estimate (log intensity, higher = more binding, comparable within an allelic series)"
same,binding signal,[7],"6.43 upbm affinity estimate (log intensity, higher = more binding, comparable within an allelic series)"
same,binding signal,[10],"6.58 upbm affinity estimate (log intensity, higher = more binding, comparable within an allelic series)"
CGCACGCC,binding signal,[1],"6.51 upbm affinity estimate (log intensity, higher = more binding, comparable within an allelic series)"
same,binding signal,[2],"6.47 upbm affinity estimate (log intensity, higher = more binding, comparable within an allelic series)"
same,binding signal,[3],"6.43 upbm affinity estimate (log intensity, higher = more binding, comparable within an allelic series)"
same,binding signal,[4],"6.54 upbm affinity estimate (log intensity, higher = more binding, comparable within an allelic series)"
same,binding signal,[5],"6.77 upbm affinity estimate (log intensity, higher = more binding, comparable within an allelic series)"
same,binding signal,[7],"6.43 upbm affinity estimate (log intensity, higher = more binding, comparable within an allelic series)"
same,binding signal,[9],"6.63 upbm affinity estimate (log intensity, higher = more binding, comparable within an allelic series)"
same,binding signal,[10],"6.48 upbm affinity estimate (log intensity, higher = more binding, comparable within an allelic series)"
GCGAGCGC,binding signal,[1],"6.46 upbm affinity estimate (log intensity, higher = more binding, comparable within an allelic series)"
same,binding signal,[2],"6.44 upbm affinity estimate (log intensity, higher = more binding, comparable within an allelic series)"
same,binding signal,[3],"6.62 upbm affinity estimate (log intensity, higher = more binding, comparable within an allelic series)"
same,binding signal,[4],"6.48 upbm affinity estimate (log intensity, higher = more binding, comparable within an allelic series)"
same,binding signal,[5],"6.66 upbm affinity estimate (log intensity, higher = more binding, comparable within an allelic series)"
same,binding signal,[7],"6.41 upbm affinity estimate (log intensity, higher = more binding, comparable within an allelic series)"
same,binding signal,[9],"6.75 upbm affinity estimate (log intensity, higher = more binding, comparable within an allelic series)"
same,binding signal,[10],"6.54 upbm affinity estimate (log intensity, higher = more binding, comparable within an allelic series)"
CGATTATC,binding signal,[1],"8.23 upbm affinity estimate (log intensity, higher = more binding, comparable within an allelic series)"
same,binding signal,[2],"8.64 upbm affinity estimate (log intensity, higher = more binding, comparable within an allelic series)"
same,binding signal,[10],"6.88 upbm affinity estimate (log intensity, higher = more binding, comparable within an allelic series)"
AGAGCGCG,binding signal,[1],"6.51 upbm affinity estimate (log intensity, higher = more binding, comparable within an allelic series)"
same,binding signal,[2],"6.38 upbm affinity estimate (log intensity, higher = more binding, comparable within an allelic series)"
same,binding signal,[4],"6.56 upbm affinity estimate (log intensity, higher = more binding, comparable within an allelic series)"
same,binding signal,[7],"6.61 upbm affinity estimate (log intensity, higher = more binding, comparable within an allelic series)"
same,binding signal,[10],"6.46 upbm affinity estimate (log intensity, higher = more binding, comparable within an allelic series)"
CCGTAGGC,binding signal,[1],"6.41 upbm affinity estimate (log intensity, higher = more binding, comparable within an allelic series)"
same,binding signal,[2],"6.44 upbm affinity estimate (log intensity, higher = more binding, comparable within an allelic series)"
same,binding signal,[4],"6.53 upbm affinity estimate (log intensity, higher = more binding, comparable within an allelic series)"
same,binding signal,[7],"6.41 upbm affinity estimate (log intensity, higher = more binding, comparable within an allelic series)"
same,binding signal,[10],"6.48 upbm affinity estimate (log intensity, higher = more binding, comparable within an allelic series)"
CCCCCAGC,binding signal,[1],"6.28 upbm affinity estimate (log intensity, higher = more binding, comparable within an allelic series)"
same,binding signal,[2],"6.22 upbm affinity estimate (log intensity, higher = more binding, comparable within an allelic series)"
same,binding signal,[4],"6.3 upbm affinity estimate (log intensity, higher = more binding, comparable within an allelic series)"
same,binding signal,[7],"6.31 upbm affinity estimate (log intensity, higher = more binding, comparable within an allelic series)"
same,binding signal,[10],"6.46 upbm affinity estimate (log intensity, higher = more binding, comparable within an allelic series)"
ACCGTCCG,binding signal,[1],"6.56 upbm affinity estimate (log intensity, higher = more binding, comparable within an allelic series)"
same,binding signal,[2],"6.57 upbm affinity estimate (log intensity, higher = more binding, comparable within an allelic series)"
same,binding signal,[4],"6.49 upbm affinity estimate (log intensity, higher = more binding, comparable within an allelic series)"
same,binding signal,[7],"6.5 upbm affinity estimate (log intensity, higher = more binding, comparable within an allelic series)"
same,binding signal,[10],"6.47 upbm affinity estimate (log intensity, higher = more binding, comparable within an allelic series)"
